These results are taken from PubChem BioAssay.

A number with no mark means an inactive call. How the calls were made is not given here.

The nature of this test: P. aeruginosa biofilm formation inhibitors, primary screen, strain PAO1, LB-PBS medium, absorbance 600 nm (AID 1176). Further: test concentration not given here. Conditions: P. aeruginosa PAO1 growth/biofilm, A600, 12 h; higher = more signal.
For the molecule `N#Cc1ccc(NN2C(C(O)c3ccccc3)C=CC3C(=O)N(c4ccccc4)C(=O)C32)cc1` (stereo not given), the z-score was 0.158.
The same measure for `O=C(NCc1ccccc1)[C@]1(Cc2ccccc2)N=C(c2ccc(OCCCO)cc2)O[C@@H]1c1ccccc1`: 1.19.
The same measure for `CC(C)CCC[C@@H](C)[C@H]1CC[C@@]2(C)C3=C(CC[C@]12C)[C@@]1(C)CC[C@H](OC(=O)C(C)(C)C)C(C)(C)C1CC3` (stereo not given in full): 1.65; for `NC(=O)NCC#Cc1ccc2c(c1)[C@]1(C(=O)N2)[C@H](c2ccc(OCCO)cc2)N2[C@H](c3ccccc3)[C@H](c3ccccc3)OC(=O)[C@H]2[C@@H]1C(=O)N1CCCCCCC1`: 2.03; for `[N-]=[N+]=Nc1ccccc1[C@H]1OC(c2ccc(OCCCO)cc2)=N[C@@]1(Cc1ccccc1)C(=O)NCc1ccccc1`: 0.124.
For the molecule `COCCOC(=O)N1C(=O)[C@@]2(c3cc(C#CCC(C(=O)OC)C(=O)OC)ccc31)[C@H](C(=O)N1CCCCCCC1)[C@H]1C(=O)O[C@H](c3ccccc3)[C@H](c3ccccc3)N1[C@@H]2c1ccc(O)cc1`, the z-score was 0.1.
The same measure for `C=CC[C@]1(C(=O)NCC(O)CO)N=C(c2ccc(OCCCO)cc2)O[C@H]1c1ccccc1N=[N+]=[N-]` (stereo not given in full): 0.755.
The same measure for `O=C(Nc1cc(Br)ccc1C(=O)NCc1cccc(O)c1)c1ccccc1`: 0.034.
With `CC1CC/C=C\[C@H]2OC34C=CCN(c5ccc(Cl)cc5)C(=O)[C@H]3N(C(CO)C(C)C)C(=O)[C@]4(C)C2C(=O)O1` (stereo not given in full), the z-score is 0.109.
The same measure for `CC1=C2[C@@H](CCc3ccccc3)OB(O)C[C@@H]2[C@@H]2C(=O)C=CC(=O)[C@@H]2C1`: 0.589.
The figure for `[N-]=[N+]=NCc1ccccc1C[C@]1(C(=O)NCCN2CCOCC2)COC(c2ccc(OCCCO)cc2)=N1` is 0.535; for `COc1ccc(CCNC(=O)[C@@H]2c3ccccc3C(=O)N(Cc3ccccc3)[C@H]2c2ccc(CO)cc2)cc1` it is 0.801; for `C=CC[C@@]1(C(=O)NCC(O)CO)N=C(c2ccc(OCCCO)cc2)O[C@@H]1c1ccccc1` (stereo not given in full) it is -0.223.
Regarding `CO[C@H]1O[C@H](CO)[C@@H](OC(=O)Nc2cccc(F)c2)[C@H](OC(=O)Nc2ccc3c(c2)OCO3)[C@H]1OC(=O)Nc1ccc2c(c1)OCO2`, the z-score was 1.38.
On to `COc1ccc(C#Cc2ccc3c(c2)[C@]2(C(=O)N3)[C@H](c3ccc(OCCO)cc3)N3[C@H](c4ccccc4)[C@H](c4ccccc4)OC(=O)[C@H]3[C@@H]2C(=O)N2CCN(c3ncccn3)CC2)cc1`, for which the z-score is 1.66.
The same measure for `COCC(=C=CC[C@@H](O)c1ccccc1OCCO)C[C@@H](O)c1ccccn1`: 0.354; for `CCCN1C(=O)[C@@]2(Cc3ccccc3)N=C(c3ccc(OCCCO)cc3)O[C@H]2c2ccccc21`: 1.02; for `NC(=O)NCC#Cc1ccc2c(c1)[C@]1(C(=O)N2)[C@H](c2ccc(OCCO)cc2)N2[C@H](c3ccccc3)[C@H](c3ccccc3)OC(=O)[C@H]2[C@@H]1C(=O)N1CCN(c2ncccn2)CC1`: 2.71.
As for `C=CCC(OC(C)=O)[C@@H]1[C@@H](N(Cc2cccc3ccccc23)C(=O)c2ccc(C)cc2)c2cc(OCCCO)ccc2N1C(=O)c1ccc2ccccc2c1` (stereo not given in full), the z-score was 0.101.
As to `COc1ccc([Si](C)(C)[C@@H]2[C@@H](CC(=O)N(CCO)Cc3ccccc3)O[C@]3(C(=O)N(Cc4ccc(N5CCOC5=O)cc4)c4ccccc43)[C@H]2C)cc1`, the z-score was 1.77.
Consider `COc1ccccc1CN1C(=O)c2ccccc2[C@](Cc2ccccc2I)(C(=O)NCCN2CCOCC2)[C@@H]1c1ccc(CO)cc1`, for which the z-score is 0.817.
With `CN(C)CCCN1C(=O)[C@@]2(Cc3ccccc31)c1ccccc1C(=O)N(Cc1ccccc1)[C@H]2c1ccc(CO)cc1`, the z-score was 0.587.
For the molecule `Cc1ccc(S[C@]2(C(=O)O)CC(=O)N(Cc3ccccc3C(F)(F)F)[C@@H]2c2ccc(CO)cc2)cc1`, the z-score is 0.127.
On to `CCOC(=O)C1=CC[C@@H](c2ccccc2)N(S(=O)(=O)c2ccc(C)cc2)[C@H]1C=C(C)C`, for which the z-score was 0.229.
The same measure for `COCCOC(=O)N1C(=O)[C@@]2(c3cc(C#CCNC(N)=O)ccc31)[C@H](C(=O)N1CCCCCCC1)[C@H]1C(=O)O[C@H](c3ccccc3)[C@H](c3ccccc3)N1[C@@H]2c1ccc(OCCO)cc1`: 2.73.
